In PubChem BioAssay AID624202 (National Center for Advancing Translational Sciences (NCATS), 2012):
Among all 380,000 compounds or so, about 4,000 (1.1%) were called active. Another 3% or so got no clear call; they are omitted. The sample holds actives, similar compounds and a random draw of the others, so the mix is not that of the screen. Unmarked numbers belong to inactive results. The call rests on the fitted dose curve; in most records, active means well fitted activation curve with a large enough effect; inconclusive means small, poorly fitted or top-dose-only effect; inactive means no such curve, though single readings can be large or run the other way.

experiment: qHTS Assay to Identify Small Molecule Activators of BRCA1 Expression; conditions: MCF7-BRCA1-FFLuc reporter, luminescence, 48 h; series mostly up to 46.1 µM; activation: at the top concentration; further: nearly all actives have a fitted effect of over 80% in size
Excerpt: Functionally, BRCA1 has been implicated in a wide array of cellular activities, including DNA damage repair, cell-cycle checkpoint control, growth inhibition, apoptosis, transcriptional regulation, chromatin remodeling, protein ubiquitylation, and mammary stem cell self-renewal and differentiation. Reduction in BRCA1 levels is associated with an increase in tumor growth and resistance to anti-estrogenic agents, such as tamoxifen, while an increase in BRCA1 expression leads to cell growth arrest and apoptosis. […] The frequent loss of BRCA1 expression in invasive breast cancers in the absence of somatic mutation has been attributed to numerous mechanisms, including hypermethylation of the BRCA1 promoter, exaggerated ubiquitylation of BRCA1 protein, and improper intracellular localization. […] Basal-like breast cancers (BLBCs) are associated with an aggressive clinical course, resistance to chemotherapy, and typically lack expression of estrogen receptor (ER), progesterone receptor (PR), and epidermal growth factor receptor 2 (HER2). BLBCs account for 10-17% of all breast cancers, have few therapeutic options, and are considered the biggest unmet need in the treatment of breast cancer. Conversely, tumors which maintain expression of functional BRCA1 are almost uniformly luminal type cancers, and are accordingly associated with more indolent clinical courses, responsiveness to endocrine therapies, and improved survival.
As such, it is possible that an increase in BRCA1 expression would enable cellular differentiation and restore tumor suppressor function, resulting in delayed tumor growth and less aggressive, more treatable breast cancers. The long term goal of this proposal is to develop a novel prevention or therapeutic agent for breast cancer patients. To accomplish this goal, the overall objective of this proposal is to access the resources provided by the NIH Molecular Libraries Roadmap Initiative and the Molecular Libraries Probe Production Centers Network (MLPCN) to discover and develop new chemical activator probes that will increase BRCA1 expression and function.
NIH Molecular Libraries Probe Production Network [MLPCN]
NIH Chemical Genomics Center [NCGC]
PI Name: Lisa Harlan-Williams, University of Kansas Medical Center
5microl of MCF7-BRCA1-FFLuc cell suspension (400 cells/microl in phenol-red free MEM) are dispensed into Greiner white solid bottom 1536-well assay plates, yielding a final well density of 2000 cells/well. Plates are incubated for 2 hours at 37 degrees C in 5% humidified CO2 to allow cell attachment. Compounds are then transferred via Kalypsys pin tool equipped with 1536-pin array (10nl slotted pins, V&P Scientific, San Diego, CA). The plates are then incubated at 37 degrees C in 5% humidified CO2 for 48 hours. The NCGC in-house luciferase substrate reagent, Buglite, is then added (2.5microl) and plates incubated for 15 minutes, before being transferred to a ViewLux high-throughput CCD imager (PerkinElmer) wherein single end-point measurements of luminescence are acquired using a clear filter. The positive control compound, genistein, will be pinned into dedicated control columns on each plate, including a 16-point 1:3 titration in duplicate, as well as a 10microM maximum activation control, allowing for the normalization of screening activity. DMSO will be pinned into a separate column as a negative control.
All screening operations will be performed on a fully integrated robotic system (Kalypsys, San Diego, CA) containing one RX-130 and two RX-90 anthropomorphic robotic arms (Staubli, Duncan, SC). Library plates will be screened starting from the lowest and proceeding to the highest concentration. Vehicle-only plates, with DMSO being pin-transferred to columns 5-48, will be inserted uniformly at the beginning and the end of each library in order to monitor and record any shifts in the background, which can be affected by reagent dispensers or loss in enzyme activity over time. […]
Potency means the concentration at half of the fitted maximal effect.

Structure (SMILES) | activation [%] | Potency
Cc1nc(N2CCOCC2)sc1C(=O)NN | -106 | 
Cc1ccc(/C=N/NC(=O)Cn2ccc(C(F)(F)F)n2)o1 | -2.27 | 
CC1(C)CC(=O)c2cc(C(=O)NCc3ccccc3)c(=O)[nH]c2C1 | 0 | 
COc1ccc(-c2cc(NCc3ccc(F)cc3)n3cnnc3n2)cc1 | 11.7 | 
S=C(Nc1ccc2c(c1)OCO2)N1CCCC1 | 56.2 | 
O=C(/C=C/c1ccc(Cl)cc1Cl)NCc1ccco1 |  | 11.2 µM (active)
CC(C)(C)c1ccc(CN2C(=O)c3ccccc3S2(=O)=O)cc1 | 69.5 | 
Cc1nc2ccc(NC(=O)C3CCCCC3)cc2s1 | 22.7 | 
CS(=O)(=O)c1ccc(C(=O)NNC(=O)c2cccs2)cc1 | 1.26 | 
CN(c1ccccc1)S(=O)(=O)c1ccc(C(=O)NCCc2ccccc2)cc1 | 95.3 | 
CCS(=O)(=O)n1nc(-c2ccc(OC)cc2)nc1SC | 33.3 | 
CSc1ccc(/C=C2\NC(=O)NC2=O)cc1 | 84.5 | 
Nc1cc(N)nc(SCc2cccc(F)c2)n1 |  | 12.6 µM (active)
COc1cc(Cl)c(C)cc1NC(=O)CN1CCCCCC1 | 15.9 | 
Cc1ccccc1-n1c(C)cc(/C=C2\NC(=O)NC2=O)c1C |  | 10 µM (active)
CC(C)(C)C1CCC(C(=O)NCC(c2cccs2)N2CCOCC2)CC1 (centres undefined) | -16.4 | 
Cc1ccc(NC(=O)CN2C(=O)CC(C)Sc3ccccc32)c(C)c1 (centres undefined) | -19.1 | 
Cc1ccsc1/C=C1\SC(N2CCOCC2)=NC1=O |  | 11.2 µM (active)
Cc1ccc(S(=O)(=O)NCC(=O)Nc2ccc3c(c2)OCCO3)cc1 | 0 | 
COc1ccc(N(CC(=O)NCCc2ccc(Cl)cc2)S(=O)(=O)c2c(C)nn(C)c2C)cc1 | -29.5 | 
COc1cccc(C(=O)NCC(=O)OCc2cc(=O)n3ccsc3n2)c1 | 23.2 | 
Cc1nn(Cc2ccc(Cl)cc2)c(Cl)c1/C=N/NC(=O)CNc1ccccc1F | 23 | 
O=C(c1cnn(-c2ccc(F)cc2)c1-n1cccc1)N1CCN(c2ccc(F)cc2)CC1 | -11.3 | 
COc1cccc(N2CCN(S(=O)(=O)c3cc(Br)cc4c3N(C(=O)C3CC3)CC4)CC2)c1 | 3.39 | 
CC(C)c1ccc(NC(=O)Cn2c3ncccc3c(=O)n2-c2ccccc2)cc1 | 0 | 
CCCCCn1c(=O)[nH]c2cc(C(=O)NCCN(C)CCCC)ccc2c1=O | -3.6 | 
COc1ccc2c(Cl)c(C(=O)NCc3ccco3)sc2c1 |  | 11.2 µM (active)

Structure (SMILES) | activation [%] | Potency
CCc1nnc(NC(=O)CCC(=O)NCc2ccccc2OC)s1 | 0.553 | 
CCCCCN1CC(O)=C(c2nc(-c3ccc(Cl)cc3)cs2)C1=N | 3.59 | 
CC(=O)c1ccc(NC(=O)COc2ccccc2-c2nc(-c3ccccc3)no2)cc1 | 0 | 
COc1ccccc1NC(=O)Cn1cnc2ccc(S(=O)(=O)N3CCC(C)CC3)cc2c1=O | -3.73 | 
OC(c1nnc(-c2ccccc2)o1)c1cccs1 (centres undefined) |  | 11.2 µM (active)
COc1cc(OC)c(/C=C/c2ccnc3ccccc23)c(OC)c1 | -43.7 | 
COc1ccc(-c2cc(-c3ccc(F)cc3)nc3c2COc2ccccc2-3)cc1 | 11.9 | 
COc1cccc(/C(C)=N/Nc2ncc(Cl)cc2Cl)c1 |  | 10 µM (active)
COc1ccc(/C=C/c2ccnc3ccccc23)cc1OC | -23.9 | 
Cc1nn(CC(=O)Nc2ccc3c(c2)nc(CN2CCCCC2)n3C)c(=O)c2ccccc12 | -21.1 | 
CCN(CC)c1ccc(C(=O)OCC(=O)c2ccco2)cc1 |  | 8.91 µM (active)
O=C(CC(c1cccs1)N1Cc2ccccc2C1=O)Nc1ccc(F)cc1F (centres undefined) | -10.8 | 
CC(=O)c1ccc(NC(=O)c2nc(-c3ccc(C)cc3)n3c2CCCCC3)cc1 | -35.8 | 
COc1ccc(NC(=O)CSc2nnc(-c3nnn(-c4ccc(F)cc4)c3C)o2)cc1 | 4.5 | 
Cc1ccc(OCCSc2nc3ccc(NC(=O)COc4ccc(C)cc4)cc3s2)cc1 | 18.4 | 
Cc1ccc2nc(-c3cccc(Br)c3)cc(C(=O)Nn3cnnc3)c2c1 |  | 10 µM (active)
Fc1ccc(COc2ccc(-c3nnco3)cc2)cc1 |  | 11.2 µM (active)
CN(Cc1ccccc1)c1ccc(/C=C/c2ccnc3ccccc23)cc1 | -21.5 | 
Cc1ccc(C)c(NC(=S)NNC(=S)Nc2ccc(C(C)C)cc2)c1 | -7.76 | 
N#Cc1cccc(CSc2ncnc(N)n2)c1 | -4.83 | 
CNC(=O)c1sc(Nc2ccc(OCc3ccccc3)cc2)nc1C | -32.3 | 
O=C(CN1CCCCCC1)Nc1ccc(Cl)cc1F | -8.5 | 
O=C(NCc1cccnc1)c1nc(-c2cccs2)no1 | -4.18 | 
COc1cc2[nH]c(C)c(CCN3CCN(c4ccccc4)CC3)c2cc1OC | 8.7 | 
Cc1cc(C)c2nc(N3CCC(C(=O)NCCN4CCOCC4)CC3)sc2c1 | 32.9 | 
Cc1ccc(-c2nc(C#N)c(NCCCn3ccnc3)o2)cc1 |  | 4.47 µM (active)
CCn1cc(C(=O)N(C)Cc2ccccc2)c(=O)c2cc(S(=O)(=O)N3CCCCCC3)ccc21 | -20.1 | 
